# Screens: PubChem, Broad Institute
# aSyn 5UTR act = Activators via SNCA 5'UTR binding, MLPCN | alpha-synuclein 5'UTR reporter, activators screen | activity score, % (tested at 7.5 µM), hits read low | 300,000 tested, 7.1% active; in the data active = activity score below about -60%
# * marks the source's active call; other numbers are inactive results. Not all results are given here.
SMILES,aSyn 5UTR act
Cc1cccc(Nc2nc(-c3ccc(F)c(C)c3)cs2)n1,-249*
S=C(Nc1ccccc1)N1N=CCC1c1ccccc1 (configuration not stated),-153*
Nc1cc(C(=O)OCC(=O)N2CCCC2)ccc1Cl,-62*
CN(C(=O)c1cc(-c2ccccc2)on1)C1CCCCC1,-188*
C/C(=N\Nc1ccc(C(=O)O)cc1)c1ccc(S(=O)(=O)NCc2ccco2)cc1,-75*
FC(F)Sc1ccc(NC(=S)NCc2ccccc2)cc1,-70*
COC(=O)Cc1ccc(NC(=O)c2ccc(Br)o2)cc1,-153*
CCOC(=O)COc1cccc2c(=O)n(CC(=O)NCc3ccccc3)ccc12,57
O=C(Nc1ccc(F)cc1)c1ccc2nsnc2c1,-175*
C/C(=N\Nc1nc2ccccc2[nH]1)c1ccc(Cl)s1,-104*
N#C/C(=C\c1cc([N+](=O)[O-])c(N2CCOCC2)cc1N1CCOCC1)c1nc2ccccc2[nH]1,-92*
COc1ccc(C(=O)CNc2ccccc2C#N)cc1,-93*
Cc1ccc(NC(=O)c2cc(C)n(-c3ccccc3)c2C)cc1,106
O=C(Nc1ccc2c(c1)oc1ccccc12)c1ccc(Br)o1,-210*
Cc1cccc(-c2nc(=S)c3c(o2)CCCC3)c1,-133*
Cc1cc2nc(-c3ccc(SCc4ccc(C#N)cc4)nc3)[nH]c2cc1C,-105*
O=[N+]([O-])c1ccc(/C=C/c2nc3ccc([N+](=O)[O-])cc3[nH]2)cc1,-165*
CN(C)c1ccc(NC(=O)Nc2ccc3snnc3c2)cc1,-115*
O=C(CSc1nc2ccccc2[nH]1)Nc1nc(-c2cccc(Br)c2)cs1,-85*
O=C(Nc1cccs1)Nc1ccccc1Cl,-71*
CC(=O)c1sc(NCc2ccc(C)cc2)nc1C,-168*
CCN1CCN(S(=O)(=O)c2ccc(Cl)c(C(=O)NCCc3ccccc3)c2)CC1,-69*
CC(=O)c1ccc(NC(=O)C2CCN(S(=O)(=O)c3cccs3)CC2)cc1,-80*
COc1ccc2cc(-c3ccon3)ccc2c1,-172*
COc1cccc(N=NC2C(=O)N(C(N)=S)N=C2C)c1 (configuration not stated),-95*
SMILES,aSyn 5UTR act
COC(=O)c1c(NC(=O)/C=C/C(=O)O)sc(C)c1-c1ccc(C(C)C)cc1,-68*
Cc1cc(/C=N/NC(=O)c2ccccc2F)c(C)n1-c1ccccc1,-133*
O=[N+]([O-])c1ccc(-c2cc(-c3ccc(Cl)cc3)n[nH]2)cc1,-75*
COc1ccc(OCc2cccc(C(=O)O)c2)cc1,128
COc1ccc2nc(NC(=O)c3ccc(NS(=O)(=O)c4cccs4)cc3)sc2c1,-67*
CCn1c(C)nc2cc(NC(=O)Nc3cccc(C(C)=O)c3)ccc21,-99*
COc1ccc(CC(=O)Nc2ccc(C(C)=O)cc2)cc1,-86*
CC1=NN(C(N)=S)C(=O)C1N=Nc1cccc([N+](=O)[O-])c1 (configuration not stated),-121*
Cc1ccc(CSc2nnc(-c3ccccn3)n2C)cc1,-93*
CCc1nnc(NC(=O)CSc2ccc(-c3nc4ccccc4[nH]3)cn2)s1,-187*
Fc1cc(Br)ccc1COc1ccc(-c2nnco2)cc1,-133*
CCCCc1ccc(NC(=O)Nc2cccnc2)cc1,-102*
c1ccc(-c2noc(C34CC5CC(CC(C5)C3)C4)n2)cc1,-69*
COc1ccc(N=CC2=C(O)c3ccccc3C2=O)cc1,-80*
CCn1cnc2cc(NCc3ccccc3Cl)ccc21,-87*
CC(C)(C)N=Cc1cc(-c2ccccc2)sc1O,-162*
O=C(COc1ccc2ccccc2c1Br)Nc1ncn[nH]1,-68*
COc1ccc(NC(=O)c2cnc3sccn3c2=O)cc1,-133*
Cc1nnc(SC(=O)N2c3ccccc3Sc3ccccc32)s1,-66*
C[C@H](NC(N)=O)C(=O)Nc1ccc(OCc2ccccc2)cc1,-92*
CC1(C)CC(=O)c2sc(NC(=O)c3ccc4ncsc4c3)nc2C1,-77*
C/C(=N\Nc1nc(-c2ccccc2)cs1)c1cccs1,-280*
CCOC(=O)c1sc2nc(NC(=O)C3CC3)sc2c1C,-201*
O=S(=O)(c1ccccc1)n1ccc(-c2cnc(-c3ccccc3)s2)n1,-131*
CCOC(=O)c1c(C)c(C(=O)Nc2ccc(N(C)C)cc2)c(C)n1CC,-82*
SMILES,aSyn 5UTR act
COc1ccc(/C=N/Nc2ncccc2[N+](=O)[O-])c(OC)c1,-122*
FC(F)Oc1ccc(C2N=C(c3ccccc3)NO2)cc1 (configuration not stated),-199*
COc1ccc(-c2nnc(N(C)C(=O)c3cccnc3)s2)cc1,-108*
O=C(NCc1ccc(F)cc1)Nc1ccc(Cl)cc1,-65*
N#Cc1cc2c(nc1SCC(=O)Nc1sc3c(c1C#N)CCC3)CCC2,-141*
CN1CCc2c(sc(NC(=O)c3ccc([N+](=O)[O-])o3)c2C(N)=O)C1,86
CC(C)(C)C(=O)Nc1nnc(CCc2ccccc2)s1,-126*
C=CCSc1nnc(NC(=O)C2=COCCO2)s1,-82*
COc1cc(C(=O)N/N=C/c2cn(Cc3ccccc3)c3ccccc23)ccc1O,57
COc1ccc(-c2nn(-c3ccccc3)cc2N)cc1,-167*
Cc1ccc(N/C=C/c2onc(C)c2[N+](=O)[O-])cc1,-134*
Cc1cccc(N2CCN(C(=O)NC3CCCCC3)CC2)c1C,-95*
COc1ccc(/C(N)=N/OC(=O)c2ccc3c(c2)OCO3)cc1OC,-87*
COc1ccc(-c2nnc(NC(=O)c3ccc(S(=O)(=O)N4COCC4(C)C)cc3)o2)cc1,76
O=[N+]([O-])c1cc(-c2n(-c3ccccn3)c3ccccc3[n+]2-c2ccccn2)ccc1Cl,-88*
CC(=O)Nc1ccc(NC(=S)NC(=O)c2cc3ccccc3o2)cc1,-71*
Cc1cccc(C(=O)c2c(N)sc3c2CCC(C)C3)c1 (configuration not stated),-85*
O=C(Nc1ccc2c(c1)OCO2)Nc1ccccc1F,-136*
O=[N+]([O-])c1cccc(-c2nnc(-c3ccc4c(c3)OCO4)o2)c1,-78*
CN1CCN(c2ccc(NC(=O)CSc3ccccc3)cc2F)CC1,-107*
COc1cccc(-c2nc(N3CCN(C)CC3)c3ccccc3n2)c1O,-165*
COc1ccc(NC(=O)CCSc2ccc(F)cc2)cc1,-93*
O=C(Oc1ccccc1N1C(=O)C2CCCCC2C1=O)c1ccccc1F (configuration not stated),-64*
Oc1ccccc1/C=N/NC(=S)NC1CC2CCC1C2 (configuration not stated),-83*
C=CCN(c1ccccc1OC)S(=O)(=O)c1ccc(Cl)c(C(=O)Nc2ccc(N3CCOCC3)cc2)c1,89
SMILES,aSyn 5UTR act
CCCN1CCN(CCCNC(=O)c2ccc3nc(N4CCCCC4)sc3c2)CC1,-214*
O=C(Nc1ccc2nc(-c3ccccc3)oc2c1)c1ccco1,-227*
COC(=O)c1ccc(-c2ccc(F)cc2)nc1C,-192*
CCCCOc1ccc(N2C(=O)CC(N(O)c3ccccc3)C2=O)cc1 (configuration not stated),-85*
CN(C)c1ccc(C(=O)NCC2CCCO2)cc1 (configuration not stated),-107*
COc1ccc(-c2ccc(C(=O)C3CC3)cc2)cc1,-107*
O=C(N/N=C/c1cc2c(cc1Br)OCO2)c1ccccn1,-186*
Cc1c(N/N=C(\C#N)C(=O)c2ccc(Cl)cc2)c(=O)n(-c2ccccc2)n1C,86
FC(F)(F)c1ccc(Nc2nnnc3ccccc23)cc1,-140*
COc1cccc(C(=O)Nc2ccc3[nH]c(=O)[nH]c3c2)c1OC,68
CN(C)c1ccc(C(=O)N=c2sccn2C)cc1[N+](=O)[O-],-117*
CCOc1ccccc1C(=O)Nc1nnc(CC)s1,-93*
O=C(NCc1cccs1)c1nc2c(nnn2Cc2ccccc2Cl)c(=O)[nH]1,77
Cc1cc(NC(=O)c2ccc(Br)c([N+](=O)[O-])c2)no1,-81*
